These results are taken from PubChem BioAssay AID624261 (National Center for Advancing Translational Sciences (NCATS), 2012).

Some of the results follow. Activity calls are given as the source filed them. The call rests on the fitted dose curve.

Glutaminase kidney isoform, mitochondrial (Homo sapiens), sequence (O94925 whole entry, looked up, canonical isoform): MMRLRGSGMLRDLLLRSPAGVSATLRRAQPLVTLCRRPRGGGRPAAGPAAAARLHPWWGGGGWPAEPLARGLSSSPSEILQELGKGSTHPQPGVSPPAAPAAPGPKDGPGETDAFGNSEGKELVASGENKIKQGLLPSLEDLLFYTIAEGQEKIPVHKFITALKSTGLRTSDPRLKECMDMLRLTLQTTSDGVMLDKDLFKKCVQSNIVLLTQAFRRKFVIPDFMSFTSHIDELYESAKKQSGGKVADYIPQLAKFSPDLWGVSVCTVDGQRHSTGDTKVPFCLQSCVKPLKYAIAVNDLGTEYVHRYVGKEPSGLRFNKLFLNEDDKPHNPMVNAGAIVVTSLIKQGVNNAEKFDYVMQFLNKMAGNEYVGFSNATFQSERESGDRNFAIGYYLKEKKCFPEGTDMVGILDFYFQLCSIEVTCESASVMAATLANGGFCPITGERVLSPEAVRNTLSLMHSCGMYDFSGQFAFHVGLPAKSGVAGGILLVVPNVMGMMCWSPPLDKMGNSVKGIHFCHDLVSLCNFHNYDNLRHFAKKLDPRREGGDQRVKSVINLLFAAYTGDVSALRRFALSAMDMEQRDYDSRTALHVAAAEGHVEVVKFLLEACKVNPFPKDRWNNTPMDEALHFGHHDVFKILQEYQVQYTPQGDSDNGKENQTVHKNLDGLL

The assay deals with Glutaminase kidney isoform, mitochondrial (Homo sapiens) (UniProt O94925). The assay can be described thus: qHTS for Inhibitors of Glutaminase (GLS): Hit Confirmation. Particulars: biochemical glutaminase enzyme inhibition assay. From the text:
Glutaminase (GLS) catalyzes the hydrolysis of glutamine into glutamate and ammonia. It plays a critical role in glutaminolysis, which is an important energy source for proliferating cells. It was shown that c-Myc, an oncogenic transcription factor known to regulate microRNAs and to stimulate cell proliferation, increases glutamine metabolism by stimulating the expression of GLS via direct suppression of miR23a and miR23b.
GLS is also thought to play a pathogenic role on HAD using a human HIV-1 infected macrophage system. […] GLS inhibition limits glutamate release and provides neuroprotection against HIV-1 infected macrophages.
The overall goal of this project is to identify small molecule inhibitors of GLS through quantitative high throughput screening (qHTS) of the MLSMR. A validated potent and selective inhibitor can be used as a tool molecule to further study the pharmacology of its target as well as explore its potential therapeutic application in cancer and inflammatory neurological disorders, such as HIV1-associated dementia (HAD) and multiple sclerosis. This is the hit confirmation in the primary assay data. […]
Three 3 uL of hKGA is dispensed into black well 1536-well plates in 45 mM KH2PO4 (pH 8.2), 0.02% Tween-20. […] Plate is centrifuged for 25 sec before an initial fluorescence read is obtained on the ViewLux, after 30 min of RT incubation, the final read is taken on the ViewLux.
For `COc1cc(OC)c(S(=O)(=O)Nc2ccccc2C(=O)O)cc1S(=O)(=O)Nc1ccccc1C(=O)O`, the Potency is 5.8 µM (active).
